Our source for the growth inhibition values is PubChem BioAssay (NCI).

Assay [1] in a line: NCI Yeast Anticancer Drug Screen. Data for the rad50 strain (AID 155).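 Note: 0% = growth of vehicle-only cultures of the same strain.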 To be noted: S. cerevisiae rad50 strain growth inhibition, active compounds read high. The gist of the method:
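Growth of the mutant yeast was measured after compound exposure and referenced to vehicle-treated cultures.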

Assay [2] can be described thus: NCI Yeast Anticancer Drug Screen. Data for the mec2-1 strain (AID 157). To be noted: S. cerevisiae mec2-1 strain, active compounds read high. The gist of the method: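 Mutant yeast (mec2-1) grown with compound; growth inhibition relative to vehicle control reported.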
Assay [3] can be described thus: NCI Yeast Anticancer Drug Screen. Data for the sgs1 mgt1 strain (AID 161).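 Note: 0% = growth of cultures given vehicle only.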 To be noted: S. cerevisiae sgs1 mgt1 strain, active compounds read high. The gist of the method:
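Compounds are added to genetically altered yeast, and growth is compared with cultures given vehicle alone to give percent inhibition.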

Assay [4] can be described thus: NCI Yeast Anticancer Drug Screen. Data for the cln2 rad14 strain (AID 165).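 Note: 0% = growth equal to vehicle treated cultures.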 To be noted: S. cerevisiae cln2 rad14 strain, active compounds read high. The procedure, abridged:
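Readout is yeast growth inhibition versus vehicle-treated controls, using a strain with cln2 and rad14 alterations exposed to compound.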

Assay [5] is described as follows: NCI Yeast Anticancer Drug Screen. Data for the bub3 strain (AID 167). The conditions noted are these: S. cerevisiae bub3 mutant strain, active compounds read high. The gist of the method: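 Whole-cell yeast assay. The mutant strain was incubated with compounds, and growth inhibition was determined by comparison with vehicle-treated cells.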
A short description of assay [6]: NCI Yeast Anticancer Drug Screen. Data for the mlh1 rad18 strain (AID 175). To be noted: S. cerevisiae mlh1 rad18 strain growth inhibition, active compounds read high. The procedure, abridged: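 Genetically defined yeast (DNA repair-deficient) exposed to compounds; growth inhibition determined relative to vehicle.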
[7] abbreviates: at 5.0 µM (retest, dose inferred, filed as 0.5).
[8] abbreviates: at 50.0 µM (retest, dose inferred, filed as 5.0).

Compounds without any hit were thinned out: in the full panel of roughly 79,000, 15% have a hit. Unmarked numbers belong to inactive results. Activity calls are given as the source filed them. Cut-off read from the data, not from the text of the source: active = growth inhibition above about 70%; inactive = the rest.

`CCCCCCCCCCCCCC(=O)CBr`: the growth inhibition was 11% in assay [1] (setting [7]); 84% (active) in assay [1] (setting [8]); 87.5% (active) in assay [1] (at 50.0 µM); 4% in assay [2] (setting [7]); 85% (active) in assay [2] (setting [8]); 80.1% (active) in assay [2] (at 50.0 µM). In addition, the growth inhibition in assay [3] (setting [7]) was 35%; in assay [3] (setting [8]) it was 99% (active); in assay [3] (at 50.0 µM), 84.5% (active); in assay [4] (setting [7]), 2%; in assay [4] (setting [8]), 68%; in assay [4] (at 50.0 µM), 66.2%. Moreover, the growth inhibition is 9% in assay [5] (setting [7]); 98% (active) in assay [5] (setting [8]); 85.8% (active) in assay [5] (at 50.0 µM); 5% in assay [6] (setting [7]); 90% (active) in assay [6] (setting [8]); 81.1% (active) in assay [6] (at 50.0 µM).
In the case of `CCOc1cc2c(OCc3ccccc3)cc3c4cc(OC)c(OC)cc4c[n+](C)c3c2cc1OC`, the growth inhibition in assay [1] (setting [7]) was 98% (active); in assay [1] (setting [8]), 99% (active); in assay [1] (at 50.0 µM) it was 59.6%; in assay [2] (setting [7]), 96% (active); in assay [2] (setting [8]) it was 99% (active); in assay [2] (at 50.0 µM), 46.2%. Further, the growth inhibition was 97% (active) in assay [3] (setting [7]); 99% (active) in assay [3] (setting [8]); 50.8% in assay [3] (at 50.0 µM); 97% (active) in assay [4] (setting [7]); 99% (active) in assay [4] (setting [8]); 55% in assay [4] (at 50.0 µM). Moreover, the growth inhibition in assay [5] (setting [7]) is 97% (active); in assay [5] (setting [8]) it was 99% (active); in assay [5] (at 50.0 µM), 50.3%; in assay [6] (setting [7]), 97% (active); in assay [6] (setting [8]), 99% (active); in assay [6] (at 50.0 µM), 50.1%.
As for `COc1cc(C2C=C(c3ccccc3)Oc3cc4c(cc32)OCO4)cc(OC)c1OC` (stereo not given), the growth inhibition in assay [1] (setting [7]) was 8%; in assay [1] (setting [8]) it was 21%; in assay [1] (at 50.0 µM) it was -30.1%; in assay [2] (setting [7]) it was -11%; in assay [2] (setting [8]), 16%; in assay [2] (at 50.0 µM) it was -39.9%. The growth inhibition in assay [3] (setting [7]) is -13%; in assay [3] (setting [8]), 25%; in assay [3] (at 50.0 µM), -7.8%; in assay [4] (setting [7]) it was -10%; in assay [4] (setting [8]), 27%; in assay [4] (at 50.0 µM), -5.3%. For the same compound, the growth inhibition in assay [5] (setting [7]) was -33%; in assay [5] (setting [8]) it was 38%; in assay [5] (at 50.0 µM) it was 11.9%; in assay [6] (setting [7]), 1%; in assay [6] (setting [8]), 23%; in assay [6] (at 50.0 µM), 3.4%.
For the compound `CC1=C(C(=O)Nc2cccc(Cl)c2)C(c2ccccc2F)C(C(=O)Nc2cccc(Cl)c2)=C(C)N1`, the growth inhibition is 44% in assay [1] (setting [7]); 44% in assay [1] (setting [8]); 71.3% (active) in assay [1] (at 50.0 µM); 49% in assay [2] (setting [7]); 49% in assay [2] (setting [8]); 81.8% (active) in assay [2] (at 50.0 µM). The growth inhibition was 37% in assay [3] (setting [7]); 37% in assay [3] (setting [8]); 86.2% (active) in assay [3] (at 50.0 µM); 36% in assay [4] (setting [7]); 36% in assay [4] (setting [8]); 85.1% (active) in assay [4] (at 50.0 µM). Also, the growth inhibition in assay [5] (setting [7]) was 56%; in assay [5] (setting [8]) it was 56%; in assay [5] (at 50.0 µM), 86.8% (active); in assay [6] (setting [7]) it was 62%; in assay [6] (setting [8]), 62%; in assay [6] (at 50.0 µM) it was 87.7% (active).
For the compound `Cc1ccnc(-c2cc(C)ccn2)c1`, the growth inhibition in assay [1] (setting [7]) was 6%; in assay [1] (setting [8]) it was 96% (active); in assay [1] (at 50.0 µM), 64%; in assay [2] (setting [7]), -3%; in assay [2] (setting [8]), 98% (active); in assay [2] (at 50.0 µM), 23.1%. Also, the growth inhibition was -4% in assay [3] (setting [7]); 57% in assay [3] (setting [8]); 57.9% in assay [3] (at 50.0 µM); -1% in assay [4] (setting [7]); 95% (active) in assay [4] (setting [8]); -46.7% in assay [4] (at 50.0 µM). Also, the growth inhibition in assay [5] (setting [7]) was 4%; in assay [5] (setting [8]), 91% (active); in assay [5] (at 50.0 µM), -3.15%; in assay [6] (setting [7]) it was 7%; in assay [6] (setting [8]) it was 98% (active); in assay [6] (at 50.0 µM), 37.9%.
For `O=S(Nc1ccccc1Br)c1ccccc1` (stereo not given), the growth inhibition in assay [1] (setting [7]) was -4%; in assay [1] (setting [8]), 10%; in assay [1] (at 50.0 µM), 22.2%; in assay [2] (setting [7]), -2%; in assay [2] (setting [8]), 16%; in assay [2] (at 50.0 µM) it was 24.1%. For the same compound, the growth inhibition in assay [3] (setting [7]) is -3%; in assay [3] (setting [8]), 21%; in assay [3] (at 50.0 µM) it was 59.2%; in assay [4] (setting [7]), 1%; in assay [4] (setting [8]) it was 12%; in assay [4] (at 50.0 µM), -3.25%. The growth inhibition in assay [5] (setting [7]) is -4%; in assay [5] (setting [8]) it was 34%; in assay [5] (at 50.0 µM) it was 16.9%; in assay [6] (setting [7]), -4%; in assay [6] (setting [8]) it was 45%; in assay [6] (at 50.0 µM), 44.8%.
Turning to `CCC(=O)[O][Bi]([c]1ccccc1)[c]1ccccc1`, the growth inhibition is 79% (active) in assay [1] (setting [7]); 96% (active) in assay [1] (setting [8]); 90.2% (active) in assay [1] (at 50.0 µM); 58% in assay [2] (setting [7]); 97% (active) in assay [2] (setting [8]); 92.4% (active) in assay [2] (at 50.0 µM). For the same compound, the growth inhibition in assay [3] (setting [7]) was 68%; in assay [3] (setting [8]), 97% (active); in assay [3] (at 50.0 µM), 92.5% (active); in assay [4] (setting [7]), 49%; in assay [4] (setting [8]), 95% (active); in assay [4] (at 50.0 µM), 90% (active). Further, the growth inhibition in assay [5] (setting [7]) was 81% (active); in assay [5] (setting [8]), 96% (active); in assay [5] (at 50.0 µM), 91.5% (active); in assay [6] (setting [7]) it was 85% (active); in assay [6] (setting [8]), 97% (active); in assay [6] (at 50.0 µM), 90% (active).
As to `CN(C)CC1CCCCCCCCCCCCC(CN(C)C)C1=O` (stereo not given), the growth inhibition is -18% in assay [1] (setting [7]); 42% in assay [1] (setting [8]); 83.7% (active) in assay [1] (at 50.0 µM); -6% in assay [2] (setting [7]); 22% in assay [2] (setting [8]); 77.8% (active) in assay [2] (at 50.0 µM). Besides, the growth inhibition was -15% in assay [3] (setting [7]); 57% in assay [3] (setting [8]); 95.5% (active) in assay [3] (at 50.0 µM); -23% in assay [4] (setting [7]); 20% in assay [4] (setting [8]); 72.2% (active) in assay [4] (at 50.0 µM). The growth inhibition in assay [5] (setting [7]) is -15%; in assay [5] (setting [8]), 46%; in assay [5] (at 50.0 µM), 88% (active); in assay [6] (setting [7]), -13%; in assay [6] (setting [8]), 87% (active); in assay [6] (at 50.0 µM), 39%.
`COc1cc(NCc2ccc3nc(-c4ccccc4)c(N)nc3c2)cc(OC)c1OC`: the growth inhibition in assay [1] (setting [7]) was 7%; in assay [1] (setting [8]) it was -19%; in assay [1] (at 50.0 µM), -8.3%; in assay [2] (setting [7]) it was -1%; in assay [2] (setting [8]) it was -12%; in assay [2] (at 50.0 µM), -9.45%. For the same compound, the growth inhibition in assay [3] (setting [7]) was -3%; in assay [3] (setting [8]), 7%; in assay [3] (at 50.0 µM), 50%; in assay [4] (setting [7]) it was 5%; in assay [4] (setting [8]), 3%; in assay [4] (at 50.0 µM) it was 16.6%. Further, the growth inhibition in assay [5] (setting [7]) was 8%; in assay [5] (setting [8]), -10%; in assay [5] (at 50.0 µM), 37.2%; in assay [6] (setting [7]), -16%; in assay [6] (setting [8]) it was 5%; in assay [6] (at 50.0 µM) it was 70.3% (active).
In the case of `Nc1ccccc1C(=O)/C=C/c1ccccc1`, the growth inhibition in assay [1] (setting [7]) was 19%; in assay [1] (setting [8]) it was 73% (active); in assay [1] (at 50.0 µM) it was 98.8% (active); in assay [2] (setting [7]) it was 4%; in assay [2] (setting [8]), 57%; in assay [2] (at 50.0 µM) it was 99% (active). For the same compound, the growth inhibition is -2% in assay [3] (setting [7]); 70% (active) in assay [3] (setting [8]); 94.6% (active) in assay [3] (at 50.0 µM); -23% in assay [4] (setting [7]); 27% in assay [4] (setting [8]); 80.1% (active) in assay [4] (at 50.0 µM). In addition, the growth inhibition in assay [5] (setting [7]) was 11%; in assay [5] (setting [8]) it was 73% (active); in assay [5] (at 50.0 µM), 99.2% (active); in assay [6] (setting [7]), 21%; in assay [6] (setting [8]) it was 84% (active); in assay [6] (at 50.0 µM), 96.8% (active).
